This is part of a sample that, as a whole, favours compounds with a hit. Of some 79,000 tested, about 15% had one in any assay. A number with no mark means an inactive call. The source made the active and inactive calls. Cut-off read from the data, not from the text of the source: active = growth inhibition above about 70%; inactive = the rest.
Assays:
[1] = NCI Yeast Anticancer Drug Screen. Data for the rad50 strain (AID 155);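 note: 0% = growth of vehicle-only cultures of the same strain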; details: S. cerevisiae rad50 strain growth inhibition; at 50.0 µM; hits give high values
Procedure, shortened: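 Inhibition values express reduced yeast growth in compound-treated cultures relative to vehicle-treated controls.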

[2] = NCI Yeast Anticancer Drug Screen. Data for the mec2-1 strain (AID 157); details: S. cerevisiae mec2-1 strain, at 50.0 µM, hits give high values
Procedure, shortened: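 Compounds were applied to mec2-1 yeast cells. Their growth was then compared with that of vehicle-treated cultures to give growth inhibition.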

[3] = NCI Yeast Anticancer Drug Screen. Data for the sgs1 mgt1 strain (AID 161);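 note: 0% = growth of cultures given vehicle only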; details: S. cerevisiae sgs1 mgt1 strain, at 50.0 µM, hits give high values
Procedure, shortened: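 Growth of a repair-deficient yeast mutant was monitored after compound treatment and expressed as inhibition relative to vehicle-treated cultures.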

[4] = NCI Yeast Anticancer Drug Screen. Data for the cln2 rad14 strain (AID 165);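 note: 0% = growth equal to vehicle treated cultures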; details: S. cerevisiae cln2 rad14 strain, at 50.0 µM, hits give high values
Procedure, shortened: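 Strain: cln2 rad14 yeast, altered in cell cycle control and DNA damage repair. Read-out: growth inhibition vs vehicle.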

[5] = NCI Yeast Anticancer Drug Screen. Data for the bub3 strain (AID 167); details: S. cerevisiae bub3 mutant strain, at 50.0 µM, hits give high values
Procedure, shortened: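 Steps: expose the mutant yeast strain to compound; grow alongside vehicle-treated cultures; measure growth; express inhibition against the vehicle cultures.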

[6] = NCI Yeast Anticancer Drug Screen. Data for the mlh1 rad18 strain (AID 175); details: S. cerevisiae mlh1 rad18 strain growth inhibition; at 50.0 µM; hits give high values
Procedure, shortened: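 A repair-deficient yeast strain is exposed to test compound, and growth is scored relative to vehicle-treated controls.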

`CC1(C)OC(=O)CC1CCN` (configuration not stated) gave a growth inhibition [1] of -0.75%, a growth inhibition [2] of -13.5% and a growth inhibition [3] of -7.05%. The growth inhibition [4] was -30.9%, the growth inhibition [5] was 14.9% and the growth inhibition [6] was 13.2%.

`CC(C)(C)c1cc[n+](C[n+]2ccc(C(C)(C)C)cc2)cc1` gave a growth inhibition [1] of 4.8%, a growth inhibition [2] of -12.2% and a growth inhibition [3] of -0.45%. For the same molecule, the growth inhibition [4] was -13.4%, the growth inhibition [5] was -22.9% and the growth inhibition [6] was -5%.

`CCC(C)C/C(C)=N\NC(N)=O` (configuration not stated) showed a growth inhibition [1] of 1.75%, a growth inhibition [2] of 0.1% and a growth inhibition [3] of 3.1%. The growth inhibition [4] was 9.2%, the growth inhibition [5] was -4.75% and the growth inhibition [6] was 6.25%.

`CC(=O)c1c(C)[nH]c(-c2ccccc2)c1NS(=O)(=O)c1ccc(N)cc1` showed a growth inhibition [1] of -0.2%, a growth inhibition [2] of -3.45% and a growth inhibition [3] of 25.4%. The growth inhibition [4] was -13%, the growth inhibition [5] was 4% and the growth inhibition [6] was 8.95%.

With `CCCCCCCCCC(=O)N/N=C/c1ccccc1Cl` the growth inhibition [1] was 9.95%, the growth inhibition [2] was 36.1% and the growth inhibition [3] was 29.6%. The growth inhibition [4] was -9.5%, the growth inhibition [5] was 19.3% and the growth inhibition [6] was 30.4%.

With `O=C(Nc1cc2c(cc1[N+](=O)[O-])-c1c(F)cccc1C2)C(F)(F)F` the growth inhibition [1] was 9.8%, the growth inhibition [2] was 1.4% and the growth inhibition [3] was 8.25%. It also gave a growth inhibition [4] of -14.2%, a growth inhibition [5] of 4.9% and a growth inhibition [6] of 2.15%.

`CCOc1c(N=Nc2ccc(OC)cc2)c(C)nn1C(N)=S` showed a growth inhibition [1] of -12.5%, a growth inhibition [2] of -1.5% and a growth inhibition [3] of 2.85%. The growth inhibition [4] was -48.7%, the growth inhibition [5] was 9.75% and the growth inhibition [6] was 15.2%.

`CCCCCC(=O)C(C)C1(C(=O)OC)NC(=S)NC(=O)C1C#N` (configuration not stated) showed a growth inhibition [1] of 16.8%, a growth inhibition [2] of 14.8% and a growth inhibition [3] of 13.1%. For the same molecule, the growth inhibition [4] was 12.4%, the growth inhibition [5] was -1.9% and the growth inhibition [6] was 17.4%.

In the case of `O=C(Nc1ccc(C(=O)CCl)cc1)Nc1ccc(C(=O)CCl)cc1`, the growth inhibition [1] is reported as 8.65%, the growth inhibition [2] is reported as 14.1% and the growth inhibition [3] is reported as 20.2%. It also gave a growth inhibition [4] of 0.35%, a growth inhibition [5] of 12.9% and a growth inhibition [6] of 14.6%.

In the case of `COc1cc(CNc2nc3c(NC(C)=O)cc(C(F)(F)F)cc3nc2-c2ccccc2)cc(OC)c1OC`, the growth inhibition [1] is reported as -16.1%, the growth inhibition [2] is reported as -15.8% and the growth inhibition [3] is reported as -32.3%. For the same molecule, the growth inhibition [4] was -4.35%, the growth inhibition [5] was 10.8% and the growth inhibition [6] was -10.3%.

Molecule `NNC(=O)c1n[nH]n(N)c1=S` has a growth inhibition [1] of 22.6%, a growth inhibition [2] of 25.1% and a growth inhibition [3] of 10.9%. The growth inhibition [4] was -8.65%, the growth inhibition [5] was -8.65% and the growth inhibition [6] was 24.2%.

In the case of `O=C(NNc1nc(CCl)cs1)c1ccccc1Cl`, the growth inhibition [1] is reported as -0.15%, the growth inhibition [2] is reported as -31.6% and the growth inhibition [3] is reported as 4.75%. It also gave a growth inhibition [4] of 7.35%, a growth inhibition [5] of -11.1% and a growth inhibition [6] of -11.6%.

Work on `CCC(/C=C/c1ccccc1)=N\NC(=O)c1ccc(C)cc1` yielded a growth inhibition [1] of 9.4%, a growth inhibition [2] of 10.7% and a growth inhibition [3] of 11.7%. For the same molecule, the growth inhibition [4] was -4.05%, the growth inhibition [5] was 15.5% and the growth inhibition [6] was 5.25%.

Work on `O=C(Cl)c1c(F)c(F)c(F)c(F)c1F` yielded a growth inhibition [1] of -29.6%, a growth inhibition [2] of -26.1% and a growth inhibition [3] of -7.4%. It also gave a growth inhibition [4] of 19.4%, a growth inhibition [5] of 1.25% and a growth inhibition [6] of -18.9%.

Work on `C[N+](C)(C)C(Cc1ccccc1)Cc1ccccc1` yielded a growth inhibition [1] of -27%, a growth inhibition [2] of 9.95% and a growth inhibition [3] of -29.9%. The growth inhibition [4] was -47.1%, the growth inhibition [5] was -0.7% and the growth inhibition [6] was 5.65%.

For `Cc1ccc(S(=O)(=O)CNC(=O)C(O)(O)C(F)(F)F)cc1`, the growth inhibition [1] was -24.9%, the growth inhibition [2] was -2.5% and the growth inhibition [3] was -9.45%. It also gave a growth inhibition [4] of 27.8%, a growth inhibition [5] of -1.9% and a growth inhibition [6] of -12.4%.

`COc1ccc2nc(NCCNCCO)cc(NCCNCCO)c2c1` showed a growth inhibition [1] of -12.2%, a growth inhibition [2] of -3.25% and a growth inhibition [3] of 1.2%. The growth inhibition [4] was 4.65%, the growth inhibition [5] was -0.75% and the growth inhibition [6] was 11.3%.

`O=C(OCCc1ccccc1)C(O)c1ccccc1` (configuration not stated) gave a growth inhibition [1] of 11.3%, a growth inhibition [2] of -6.05% and a growth inhibition [3] of 3%. The growth inhibition [4] was 10.7%, the growth inhibition [5] was 6.6% and the growth inhibition [6] was -1.3%.

`CO[C@@H]1C2C3c4ccccc4C(c4ccccc43)C2[C@H](OC)[C@H]2OC(c3ccccc3)O[C@H]21` (some centres not stated) showed a growth inhibition [1] of -13.4%, a growth inhibition [2] of -14.9% and a growth inhibition [3] of 7.15%. For the same molecule, the growth inhibition [4] was 10%, the growth inhibition [5] was 2.15% and the growth inhibition [6] was -2.65%.

With `Cc1nc2cccc([N+](=O)[O-])c2s1` the growth inhibition [1] was 15.2%, the growth inhibition [2] was 1.7% and the growth inhibition [3] was 28.4%. It also gave a growth inhibition [4] of 11.7%, a growth inhibition [5] of 17.4% and a growth inhibition [6] of 20.4%.

In the case of `COC(=O)C(=C(C)C)S(=O)c1ccccc1` (configuration not stated), the growth inhibition [1] is reported as -9.85%, the growth inhibition [2] is reported as 1.4% and the growth inhibition [3] is reported as -3.55%. For the same molecule, the growth inhibition [4] was -16%, the growth inhibition [5] was -13.6% and the growth inhibition [6] was 3.45%.

For `CCCCCCCC(=O)NS(=O)(=O)c1ccccc1`, the growth inhibition [1] was 31.7%, the growth inhibition [2] was 20.7% and the growth inhibition [3] was 27.8%. For the same molecule, the growth inhibition [4] was 52.2%, the growth inhibition [5] was 37.2% and the growth inhibition [6] was 39.8%.

`Cc1cc2c(cc1C)OC(=O)CC2` showed a growth inhibition [1] of 14.3%, a growth inhibition [2] of 6.15% and a growth inhibition [3] of -1.2%. For the same molecule, the growth inhibition [4] was -11.9%, the growth inhibition [5] was 7.45% and the growth inhibition [6] was 3.65%.

`Cc1cc(Sc2ccc(Cl)cc2)nc(Sc2ccc(Cl)cc2)c1C#N` showed a growth inhibition [1] of 7.6%, a growth inhibition [2] of -30.5% and a growth inhibition [3] of -27.9%. The growth inhibition [4] was -20.6%, the growth inhibition [5] was -10.7% and the growth inhibition [6] was -26.9%.

With `Cc1occc1C(=S)Nc1ccc(Cl)c(C(=O)OC2CCCC2)c1` the growth inhibition [1] was 40.1%, the growth inhibition [2] was 21.2% and the growth inhibition [3] was 35%. The growth inhibition [4] was 60.5%, the growth inhibition [5] was 46.4% and the growth inhibition [6] was 29.6%.

`NC(=S)N/N=C/c1ccccc1S(=O)(=O)O` showed a growth inhibition [1] of 1.9%, a growth inhibition [2] of -12.8% and a growth inhibition [3] of -9.75%. It also gave a growth inhibition [4] of -16.2%, a growth inhibition [5] of 0.05% and a growth inhibition [6] of -4.7%.

`COC(=O)N/N=C(\C(=O)Nc1cccc([N+](=O)[O-])c1)c1nc2ccc([N+](=O)[O-])cc2[nH]c1=O` gave a growth inhibition [1] of 8.65%, a growth inhibition [2] of -7.75% and a growth inhibition [3] of 25%. It also gave a growth inhibition [4] of 14.8%, a growth inhibition [5] of -17.1% and a growth inhibition [6] of -1.25%.

Work on `CCC/C=N/Nc1ccc([N+](=O)[O-])cc1[N+](=O)[O-]` yielded a growth inhibition [1] of -11.3%, a growth inhibition [2] of -9.95% and a growth inhibition [3] of 0.3%. The growth inhibition [4] was -12.5%, the growth inhibition [5] was 0.9% and the growth inhibition [6] was -16.1%.

`CN(C)N1C(=C(C#N)C#N)C(c2ccccc2)CC1C#N` (configuration not stated) gave a growth inhibition [1] of 9.55%, a growth inhibition [2] of 12.9% and a growth inhibition [3] of -22.8%. It also gave a growth inhibition [4] of 13.2%, a growth inhibition [5] of -25.8% and a growth inhibition [6] of -41.5%.

For `CCN(c1ccccc1)c1cc2c(cc1[N+](=O)[O-])no[n+]2[O-]`, the growth inhibition [1] was 97.1% (active), the growth inhibition [2] was 96.9% (active) and the growth inhibition [3] was 98.3% (active). The growth inhibition [4] was 96.6% (active), the growth inhibition [5] was 98.1% (active) and the growth inhibition [6] was 97.1% (active).

For `O=c1c2cccnc2ncn1CCN1CCCC1`, the growth inhibition [1] was 5.25%, the growth inhibition [2] was -11.6% and the growth inhibition [3] was -3.5%. The growth inhibition [4] was 8.4%, the growth inhibition [5] was -1.8% and the growth inhibition [6] was 21.1%.

Molecule `CCCCCCC(=O)c1ccco1` has a growth inhibition [1] of 2.4%, a growth inhibition [2] of -18.6% and a growth inhibition [3] of -1.05%. For the same molecule, the growth inhibition [4] was 14.9%, the growth inhibition [5] was -1.75% and the growth inhibition [6] was -11.8%.

Molecule `Cc1ccc2[nH]c(=O)cc(C(F)(F)F)c2c1` has a growth inhibition [1] of 13.2%, a growth inhibition [2] of 6.35% and a growth inhibition [3] of 5.4%. For the same molecule, the growth inhibition [4] was -2.1%, the growth inhibition [5] was -15.2% and the growth inhibition [6] was 21.7%.

Molecule `N#CCCSc1nnc(N)s1` has a growth inhibition [1] of -7.85%, a growth inhibition [2] of -7.9% and a growth inhibition [3] of -8.65%. For the same molecule, the growth inhibition [4] was 16.9%, the growth inhibition [5] was -2.95% and the growth inhibition [6] was -14.8%.

Molecule `O=C(NNC(=O)Nc1ccccc1)Nc1ccccc1` has a growth inhibition [1] of -0.8%, a growth inhibition [2] of -16.7% and a growth inhibition [3] of -0.95%. For the same molecule, the growth inhibition [4] was -12.9%, the growth inhibition [5] was -3.2% and the growth inhibition [6] was -7%.

Work on `O=C(Nc1ccc2ccccc2c1)C(F)(F)F` yielded a growth inhibition [1] of -14.7%, a growth inhibition [2] of -1% and a growth inhibition [3] of -4.25%. For the same molecule, the growth inhibition [4] was -9.8%, the growth inhibition [5] was 5.4% and the growth inhibition [6] was -8.95%.

`CCCc1cc2c3c(c(=O)oc2cc1O)CCCCC3` gave a growth inhibition [1] of -17.9%, a growth inhibition [2] of 19.4% and a growth inhibition [3] of 4.7%. For the same molecule, the growth inhibition [4] was -22.5%, the growth inhibition [5] was -9.8% and the growth inhibition [6] was -14.3%.
